This is an account of results in PubChem BioAssay (NCATS).

Each structure is given as a SMILES string. Records with an inconclusive call do not appear. Entries that show only a call come without a potency. The source made the active and inactive calls. The call rests on the fitted dose curve; in most records, active means well fitted inhibition curve with a large enough effect; inconclusive means small, poorly fitted or top-dose-only effect; inactive means flat fitted curve, though single readings scatter.

The experiment concerns CRL-7250. The experiment in a line: qHTS assay to identify novel small-molecules to repurpose for Merkel cell carcinoma treatment (AID 1296009). Further: nearly all actives have a fitted effect of over 60% in size. Particulars: MCC and control cell lines, CellTiter-Glo viability, 72 h; series mostly up to 92 µM. The essentials: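 Cells exposed to NPC (8-point) and MIPE (11-point) compound dilutions for 72 hr at 37 degree celsius; viability read by CellTiter-Glo luminescence, normalized to no-cell and DMSO in-plate controls.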
For `C=C1CC[C@H]2[C@@](C)(CCC(O)[C@@]2(C)CO)[C@@H]1C/C=C(/C(=O)O)C(O)CO` (stereo not given in full), the Potency result is “inactive”. As to `NS(=O)(=O)c1ccc(NC(=O)Nc2ccc(F)cc2)cc1`, the Potency result was “inactive”. As to `CC1=CC2/C=C(\C)CCC(O)C(=O)C(O)CC(=O)C23C(=O)NC(CC(C)C)C3C1C` (stereo not given), the Potency entry was “inactive”. In the case of `C=CC(C)(O)CC/C=C(\C)C(=O)O[C@@H]1[C@@H](O)[C@H](OC(C)(C=C)CC/C=C(\C)C(=O)O)O[C@H](CO)[C@H]1OC(=O)/C(C)=C/CCC(C)(O)C=C` (stereo not given in full), the Potency entry is “inactive”.

`C[C@H](/C=C/[C@@]1(O)[C@H](C)CC(=O)CC1(C)C)O[C@@H]1O[C@H](CO[C@@H]2OC[C@@H](O)[C@H](O)[C@H]2O)[C@@H](O)[C@H](O)[C@H]1O`: the Potency result was “inactive”.

In the case of `C/C1=C\CC[C@H](C)CCO[C@@H]2O[C@H](CO[C@@H]3OC[C@](O)(COC1=O)[C@H]3O)[C@@H](O)[C@H](O)[C@H]2O`, the Potency entry was “inactive”.

As to `O=C(O)Cn1nnc(-c2ccc(CN(CCCCOc3ccc(CN4CCCC4)cc3)CCc3ccccc3)cc2)n1`, the Potency entry was “inactive”. The result for `CC(C)CCC[C@@H](C)[C@H]1CC[C@H]2[C@@H]3CC=C4C[C@@H](OC(=O)NCCN(C)C)CC[C@]4(C)[C@H]3CC[C@]12C` reads “inactive”; that for `CC(C)C1(O[C@@H]2O[C@H](CO)[C@@H](O)[C@H](O)[C@H]2O)CC=C(CO)CC1` (stereo not given in full), “inactive”. The same measure for `CNC(C)C(=O)NC(C(=O)N1CCCC1C(=O)Nc1cccc2ncccc12)C(C)C` (stereo not given): “inactive”.
